Data reported in PMC10726135, “HNF4α isoforms regulate the circadian balance between carbohydrate and lipid metabolism in the liver”.
The full ranking holds about 18,000 sequences; the median of “log2 normalized intensity” is about 0.39, and the highest 2% start at about 6.6. The entries come from a sample that favours the highest values as a whole.

Target: T1, HNF4alpha2 (COS-7 nuclear extract) (Homo sapiens, UniProt P41235 1-474)
T1 sequence: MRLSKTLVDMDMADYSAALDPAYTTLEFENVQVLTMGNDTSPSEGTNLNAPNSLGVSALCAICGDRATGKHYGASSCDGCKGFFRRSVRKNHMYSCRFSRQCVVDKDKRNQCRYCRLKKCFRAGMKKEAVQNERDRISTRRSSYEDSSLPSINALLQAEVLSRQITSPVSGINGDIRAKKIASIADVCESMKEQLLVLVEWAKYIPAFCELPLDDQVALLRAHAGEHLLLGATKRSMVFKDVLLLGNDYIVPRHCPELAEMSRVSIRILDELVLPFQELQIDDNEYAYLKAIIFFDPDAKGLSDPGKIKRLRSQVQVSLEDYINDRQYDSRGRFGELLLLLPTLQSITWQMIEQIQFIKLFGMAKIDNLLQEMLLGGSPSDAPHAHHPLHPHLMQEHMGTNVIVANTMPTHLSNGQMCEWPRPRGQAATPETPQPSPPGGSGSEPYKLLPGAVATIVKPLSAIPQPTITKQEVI
Experiment: protein-binding microarray; COS-7 nuclear extract on double-stranded Agilent 4x180k PBM; binding buffer, salt, pH and temperature not given in the material; high values mean tight binding
Conditions: chain copies: 2; label: 3' end of strand 1 on the slide; dsDNA, one strand shown
How it was run: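 Nuclear extracts from COS-7 cells expressing a transiently transfected human HNF4α isoform were put on a custom Agilent SurePrint G3 4x180k array carrying ~44,000 double-stranded ~60-nt test sequences in quadruplicate. Imaging used an Agilent G2565CA scanner at 2-µm resolution. Binding signal is the background-corrected, normalized gProcessedSignal from Agilent software.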

Sequence	binding signal
CTGCAAAGAAGTCAAACTTTGGACCCACTGGCCTAGGGAGATTAGAGTATCGGTCGA	5.97 log2 normalized intensity
AGTGCGATGATCATGGCTCACTGCACCTTGGCCTAGGGAGATTAGAGTATCGGTCGA	0.629 log2 normalized intensity
AGGAGGCACTGATAAGCGTATTTCAACCTTGCCTAGGGAGATTAGAGTATCGGTCGA	0.384 log2 normalized intensity
TCTACACTGCTTACCCTGCAGTGTGACCTTGCCTAGGGAGATTAGAGTATCGGTCGA	4.19 log2 normalized intensity
CAGTGGTAATGGAGCTGAAACTATAAACTTGCCTAGGGAGATTAGAGTATCGGTCGA	-0.653 log2 normalized intensity
CTCGAGGTGGACTTTCCCCCCTCACACTTTGCCTAGGGAGATTAGAGTATCGGTCGA	5.25 log2 normalized intensity
GTGGGTGCCAAACAAAAAGGGCAAAGGTCAGCCTAGGGAGATTAGAGTATCGGTCGA	8.12 log2 normalized intensity
GTCCTTGATAAGCAAGATGACTTTGGTCTAGCCTAGGGAGATTAGAGTATCGGTCGA	1.78 log2 normalized intensity
CATTAAGCTTAGCGTTATCAAACCAAATATGCCTAGGGAGATTAGAGTATCGGTCGA	-0.0208 log2 normalized intensity
TGGTGGCACAGGGAATGGCTCGTATGAATGGCCTAGGGAGATTAGAGTATCGGTCGA	0.46 log2 normalized intensity
GAGGTGGGCCCAGGGTTCTCTGTGACCTTTGCCTAGGGAGATTAGAGTATCGGTCGA	6.79 log2 normalized intensity
ATGCCGGCGTGACCCCCACTGCCTGCCTGCGCCTAGGGAGATTAGAGTATCGGTCGA	3.81 log2 normalized intensity
TTGAAAGTTTGGTGGACTTTGGCCGTGAAGGCCTAGGGAGATTAGAGTATCGGTCGA	6.79 log2 normalized intensity
ATGAAGATATATTCCTTCAGGAAGGCCTGTGCCTAGGGAGATTAGAGTATCGGTCGA	0.708 log2 normalized intensity
ATGCTGGTCTCCTTGCCCCACCCCCCACCCGCCTAGGGAGATTAGAGTATCGGTCGA	7.6 log2 normalized intensity
GGAATGACCTTTGATATTTGTGCCTAGTGGGCCTAGGGAGATTAGAGTATCGGTCGA	4.8 log2 normalized intensity
ACGACCTTTGGACTTGAATTATCCTTATGGGCCTAGGGAGATTAGAGTATCGGTCGA	6.27 log2 normalized intensity
AGCTTCTCTTTCTAGGTCACCACCTTTTTTGCCTAGGGAGATTAGAGTATCGGTCGA	1.37 log2 normalized intensity
AGAAATCCACACAGCACTGACCTTTGAGAGGCCTAGGGAGATTAGAGTATCGGTCGA	4.92 log2 normalized intensity
GTCACCACCTTTTTTGGCCTTTACCCCTTGGCCTAGGGAGATTAGAGTATCGGTCGA	4.8 log2 normalized intensity
GAAAAGGCCTGACCTTTGCCCTCTGGCCCTGCCTAGGGAGATTAGAGTATCGGTCGA	9.1 log2 normalized intensity
CTCTAGGGTAGATAAGGATGGATCAAAGGAGCCTAGGGAGATTAGAGTATCGGTCGA	-0.461 log2 normalized intensity
GGGAAACACAGACTCCAAAGAATGGAAGGCGCCTAGGGAGATTAGAGTATCGGTCGA	-0.871 log2 normalized intensity

Sequence	binding signal
TCATTTTACAGATAAGGAAACCAAGGTCCAGCCTAGGGAGATTAGAGTATCGGTCGA	1.45 log2 normalized intensity
ATGCATAGAAGTATGTCTGGGATTTGAAGGGCCTAGGGAGATTAGAGTATCGGTCGA	-0.542 log2 normalized intensity
CTATTGCAGTAACGGCAGGGTTGTGCAGGAGCCTAGGGAGATTAGAGTATCGGTCGA	0.453 log2 normalized intensity
ATTGGCTTGGCTGTGTCCCTTGACCAAAGGGCCTAGGGAGATTAGAGTATCGGTCGA	2.07 log2 normalized intensity
AGAGCTCAGAAGCCACCAGTGCAAATATAAGCCTAGGGAGATTAGAGTATCGGTCGA	-0.972 log2 normalized intensity
AGGGGCTATTTCTGACCTTTGCACCAGAGAGCCTAGGGAGATTAGAGTATCGGTCGA	6.87 log2 normalized intensity
TGAAGCGACCCCTCGAGGCAACCTTTGACCGCCTAGGGAGATTAGAGTATCGGTCGA	8.54 log2 normalized intensity
TGTCCAGCACACCTTTTTTTCATGCAAATTGCCTAGGGAGATTAGAGTATCGGTCGA	0.631 log2 normalized intensity
ATGATTGACAGGTTATTTCAATTACAAAGCGCCTAGGGAGATTAGAGTATCGGTCGA	1.06 log2 normalized intensity
AAGTTCAAGTAGATAAAATCAAACAGATGTGCCTAGGGAGATTAGAGTATCGGTCGA	1.02 log2 normalized intensity
TCCCTATGTTGTCCCTGCCCTTTGTCCAGGGCCTAGGGAGATTAGAGTATCGGTCGA	3.89 log2 normalized intensity
ACATGACCTTTGTCCGTTCCTGCCTGGAGCGCCTAGGGAGATTAGAGTATCGGTCGA	4.82 log2 normalized intensity
GAAATGGTGGACTTTGTAGCTCAAACAGTCGCCTAGGGAGATTAGAGTATCGGTCGA	3.13 log2 normalized intensity
AAAGGGCAAAGGTCAGCTCATTCCCTAGGGGCCTAGGGAGATTAGAGTATCGGTCGA	6.27 log2 normalized intensity
CTTTAGGACTTTGAACCTTGGGTCTGTAATGCCTAGGGAGATTAGAGTATCGGTCGA	6.04 log2 normalized intensity
ACTGCTTACCCTGCAGTGTGACCTTTGCCTGCCTAGGGAGATTAGAGTATCGGTCGA	7.83 log2 normalized intensity
GCTTCTCTTGGACCTCAATGTGCTCATCCAGCCTAGGGAGATTAGAGTATCGGTCGA	0.722 log2 normalized intensity
TAGCACTTTGGACCTCCACTTTGGAGGGGGGCCTAGGGAGATTAGAGTATCGGTCGA	1.7 log2 normalized intensity
GCAGAAATCAACTGCCCTCTGCCTTTCAGGGCCTAGGGAGATTAGAGTATCGGTCGA	-0.661 log2 normalized intensity
ACAGGGCTTGGGGTGGGGTTGGAGTCCAGAGCCTAGGGAGATTAGAGTATCGGTCGA	1.25 log2 normalized intensity
CAAGCTTGATCCAGGATCCTTCTTGACCAGGCCTAGGGAGATTAGAGTATCGGTCGA	0.316 log2 normalized intensity
CACTGAGATAAAAATGGCCAAAGGTTGCCAGCCTAGGGAGATTAGAGTATCGGTCGA	2.09 log2 normalized intensity
AGGACTTTGGACCGTCTTGTGGATCCTTGGGCCTAGGGAGATTAGAGTATCGGTCGA	4.73 log2 normalized intensity

Sequence	binding signal
TTGACCTTCTCTGTTAACCCTTTGCAGCCCGCCTAGGGAGATTAGAGTATCGGTCGA	2.61 log2 normalized intensity
AAACTCTGAAGGCAAATTCTTAGAATTGCAGCCTAGGGAGATTAGAGTATCGGTCGA	-0.775 log2 normalized intensity
TCTTTTTGCCACTAGGGGTCACTGTCACATGCCTAGGGAGATTAGAGTATCGGTCGA	2.7 log2 normalized intensity
CGGGTATGTGGGGCGTGTGTTAGACTTTGGGCCTAGGGAGATTAGAGTATCGGTCGA	4.22 log2 normalized intensity
CAATTAGAGCAAAGGTTACTGCAGAGAAGAGCCTAGGGAGATTAGAGTATCGGTCGA	1.54 log2 normalized intensity
CAGTGGGGGGGGGGGGGGGGGTGTGTCTGTGCCTAGGGAGATTAGAGTATCGGTCGA	1.34 log2 normalized intensity
TTGACCTTTATACCTGTACGTTACTCTGTAGCCTAGGGAGATTAGAGTATCGGTCGA	3.65 log2 normalized intensity
CCACATTCTGAGACTAAAGAGTACACAAAGGCCTAGGGAGATTAGAGTATCGGTCGA	-0.922 log2 normalized intensity
TTAACAAGCATTTTGTTCCCATTGATCATTGCCTAGGGAGATTAGAGTATCGGTCGA	1.23 log2 normalized intensity
CTGGACTATGCCTTGAACTTTAAGGCACCTGCCTAGGGAGATTAGAGTATCGGTCGA	1.07 log2 normalized intensity
AAACCCAAGATTTGGTGTTACCTTTGGACTGCCTAGGGAGATTAGAGTATCGGTCGA	5.71 log2 normalized intensity
AGTGAACTCAAAGAAAAGTTATGTTGGGCAGCCTAGGGAGATTAGAGTATCGGTCGA	1.17 log2 normalized intensity
TGTACAGGACCATGTTCTCCTAAAGTGACTGCCTAGGGAGATTAGAGTATCGGTCGA	-0.786 log2 normalized intensity
GGCCAGGTGGGCTGCTCCCAGTGCCCTTTGGCCTAGGGAGATTAGAGTATCGGTCGA	3.73 log2 normalized intensity
GGAATGAGCAGGAACCTTGTGGTGGTGAAAGCCTAGGGAGATTAGAGTATCGGTCGA	1.01 log2 normalized intensity
ATAGCAAAAGTGACCTTTGCTCCAGTTCCCGCCTAGGGAGATTAGAGTATCGGTCGA	7.8 log2 normalized intensity
TGACTACCAGGTTCTGTACTTTGGAACCTGGCCTAGGGAGATTAGAGTATCGGTCGA	6.78 log2 normalized intensity
GAACTTTGACCACCTACTGTTTGTGCAGAGGCCTAGGGAGATTAGAGTATCGGTCGA	4.13 log2 normalized intensity
TGTAACTGTAACTATATTGACCACCTCCTCGCCTAGGGAGATTAGAGTATCGGTCGA	1.76 log2 normalized intensity
AGGCCCTCGGCATCATGCCCTTTGGCCCCCGCCTAGGGAGATTAGAGTATCGGTCGA	7.28 log2 normalized intensity
GGAAACTCCATTTCCTTCTAGCTCCCCAATGCCTAGGGAGATTAGAGTATCGGTCGA	3.53 log2 normalized intensity
AACTTTGCAGCAGATAATTACCTGGACTCTGCCTAGGGAGATTAGAGTATCGGTCGA	3.6 log2 normalized intensity
ACACTTGCCCTTTGCCCTCACTGGTAGAAGGCCTAGGGAGATTAGAGTATCGGTCGA	5.09 log2 normalized intensity

Sequence	binding signal
TCACAATTAAGCCAAACTTGGGTTTATGGCGCCTAGGGAGATTAGAGTATCGGTCGA	0.583 log2 normalized intensity
CCCCCCACCCCACACACACACAGCATTCCAGCCTAGGGAGATTAGAGTATCGGTCGA	5.05 log2 normalized intensity
CAACTCCAAAGTCCAAAGTCCAGTCTTATCGCCTAGGGAGATTAGAGTATCGGTCGA	8.27 log2 normalized intensity
AAGTGACCCTGGTCTTTGCCCTTTCCTAGAGCCTAGGGAGATTAGAGTATCGGTCGA	3.39 log2 normalized intensity
GATATTTAACCTTTGATCTGTAAGCTCTCTGCCTAGGGAGATTAGAGTATCGGTCGA	4.61 log2 normalized intensity
GAATTCTTGACTTTGGACTTTCAAAAGTTAGCCTAGGGAGATTAGAGTATCGGTCGA	4.21 log2 normalized intensity
GGGCAGCAAACCTACCTGAACTTTGCCCCAGCCTAGGGAGATTAGAGTATCGGTCGA	7.99 log2 normalized intensity
ACTCCTTTGCTTATCTGATAAGTCCATACCGCCTAGGGAGATTAGAGTATCGGTCGA	1.53 log2 normalized intensity
CTAGGCTCCAGGGCACTGCCCTTTGGAACCGCCTAGGGAGATTAGAGTATCGGTCGA	6.71 log2 normalized intensity
TTCTGCCCCTTGCTCCTGCTTGCTGGCTTTGCCTAGGGAGATTAGAGTATCGGTCGA	1.2 log2 normalized intensity
AAAGACTTGCTCATTGATGAGTGACCTTTGGCCTAGGGAGATTAGAGTATCGGTCGA	6.15 log2 normalized intensity
GTTAAGTGAGTGGACTTTGGTCCTGGTCAGGCCTAGGGAGATTAGAGTATCGGTCGA	6.52 log2 normalized intensity
TGGGCTCGGCGCTCCGCTTACTCGGCCTGGGCCTAGGGAGATTAGAGTATCGGTCGA	-0.994 log2 normalized intensity
GATGCTAGGTTTGTGAGTCCAAAGGTCAGCGCCTAGGGAGATTAGAGTATCGGTCGA	9.14 log2 normalized intensity
ATGTTGGGCAACTACCTCAAAGTTTTGTTAGCCTAGGGAGATTAGAGTATCGGTCGA	0.0615 log2 normalized intensity
GGTCAGCAATGTGGACTTTGTCCTGTGGGCGCCTAGGGAGATTAGAGTATCGGTCGA	7.77 log2 normalized intensity
CTTTGGTATGGACTGATATTCAAACAGGTCGCCTAGGGAGATTAGAGTATCGGTCGA	1.31 log2 normalized intensity
CCCTGCCTGACCTGCCCTTTGTCCCTCCTGGCCTAGGGAGATTAGAGTATCGGTCGA	4.51 log2 normalized intensity
TCCCACTAGGTGGCGCTGTTGACCTTGAAAGCCTAGGGAGATTAGAGTATCGGTCGA	3.09 log2 normalized intensity
GGACTTTGGCCTTACTTGGCCTGTTTGCTGGCCTAGGGAGATTAGAGTATCGGTCGA	5.51 log2 normalized intensity
GTCCGGCAGAGCTATGGAATTTTGGCCTTTGCCTAGGGAGATTAGAGTATCGGTCGA	3.22 log2 normalized intensity
